# In PubChem BioAssay (NCI):
# The panel holds about 79,000 compounds, 15% with a hit somewhere; the sample as a whole holds those more often. Values without a mark were called inactive. The source made the active and inactive calls. Rule as the data show it: active = growth inhibition above about 70%; inactive = the rest.
# What was measured:
# [1] = NCI Yeast Anticancer Drug Screen. Data for the rad52 strain (AID 147);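 also: 0% = growth of vehicle-treated control cultures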; settings: S. cerevisiae rad52 mutant growth inhibition, active compounds read high
# Summary of the method: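 Genetically altered yeast (DNA damage repair defect) treated with compound; inhibition calculated relative to vehicle.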
# [2] = NCI Yeast Anticancer Drug Screen. Data for the rad50EPP+ strain (AID 151);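 also: 0% = growth of vehicle-treated control cultures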; settings: S. cerevisiae rad50 mutant strain, active compounds read high
# Summary of the method: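 Strain rad50EPP+; compound exposure; % growth inhibition vs vehicle.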
# [3] = NCI Yeast Anticancer Drug Screen. Data for the mgt1 strain (AID 153); settings: S. cerevisiae mgt1 mutant growth inhibition, active compounds read high
# Summary of the method: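 Read-out: yeast growth inhibition vs vehicle control. Strain mgt1, drawn from a panel altered in DNA damage repair or cell cycle control.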
# [4] = NCI Yeast Anticancer Drug Screen. Data for the rad50 strain (AID 155);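 also: 0% = growth of vehicle-only cultures of the same strain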; settings: S. cerevisiae rad50 strain growth inhibition, active compounds read high
# Summary of the method: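 Vehicle-treated cultures provide the reference for the growth inhibition reported for compound-exposed, repair-deficient yeast.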
# [5] = NCI Yeast Anticancer Drug Screen. Data for the mec2-1 strain (AID 157); settings: S. cerevisiae mec2-1 strain, active compounds read high
# Summary of the method: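 Cells of the genetically defined mec2-1 yeast strain are incubated with test compound. Inhibition of growth is calculated against vehicle-treated controls.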
# [6] = NCI Yeast Anticancer Drug Screen. Data for the rad14 strain (AID 159);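 also: 0% = growth of vehicle-treated control cultures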; settings: S. cerevisiae rad14 strain growth inhibition, active compounds read high
# Summary of the method: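 Inhibition of growth is reported for a repair-deficient yeast mutant following compound treatment, calculated relative to cultures that received vehicle.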
# [7] = NCI Yeast Anticancer Drug Screen. Data for the sgs1 mgt1 strain (AID 161);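 also: 0% = growth of cultures given vehicle only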; settings: S. cerevisiae sgs1 mgt1 strain, active compounds read high
# Summary of the method: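 Test agents were incubated with a DNA-repair-mutant yeast strain. Growth was then read and compared against vehicle-treated controls.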
# [8] = NCI Yeast Anticancer Drug Screen. Data for the CLN2oe strain (AID 163);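 also: 0% = growth of vehicle-only control cultures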; settings: S. cerevisiae CLN2oe strain, active compounds read high
# Summary of the method: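 Strain altered in cell-cycle control, incubated with compound; growth compared to solvent-treated controls.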
# [9] = NCI Yeast Anticancer Drug Screen. Data for the cln2 rad14 strain (AID 165);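 also: 0% = growth equal to vehicle treated cultures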; settings: S. cerevisiae cln2 rad14 strain, active compounds read high
# Summary of the method: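 The screen exposed genetically defined yeast (cln2 rad14) to test compounds and scored growth inhibition relative to vehicle-treated controls.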
# [10] = NCI Yeast Anticancer Drug Screen. Data for the bub3 strain (AID 167); settings: S. cerevisiae bub3 mutant strain, active compounds read high
# Summary of the method: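 Mutant yeast screening strain plus compound; vehicle-treated cultures serve as the 0% inhibition reference.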
# [11] = NCI Yeast Anticancer Drug Screen. Data for the wt2 strain (AID 169); settings: S. cerevisiae wt2 strain growth inhibition, active compounds read high
# Summary of the method: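 Steps: yeast strain treated with compound; growth recorded; inhibition calculated relative to cultures given vehicle alone.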
# [12] = NCI Yeast Anticancer Drug Screen. Data for the mlh1 strain (AID 171);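 also: 0% = growth of vehicle-treated control cultures of the same strain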; settings: S. cerevisiae mlh1 strain growth inhibition, active compounds read high
# Summary of the method: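 Yeast screen: mutant strain plus compound, growth scored against vehicle control wells.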
# [13] = NCI Yeast Anticancer Drug Screen. Data for the sgs1 strain (AID 173);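 also: 0% = growth of vehicle-only control cultures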; settings: S. cerevisiae sgs1 mutant, active compounds read high
# Summary of the method: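 Inhibition of yeast growth served as the measure. The mutant strain was treated with each compound, and growth was normalised to cultures receiving vehicle alone.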
# [14] = NCI Yeast Anticancer Drug Screen. Data for the mlh1 rad18 strain (AID 175); settings: S. cerevisiae mlh1 rad18 strain growth inhibition, active compounds read high
# Summary of the method: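 Compound-treated yeast growth, normalised to vehicle controls. Strain bears defined DNA repair mutations.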
# [15] = NCI Yeast Anticancer Drug Screen. Data for the rad18 strain (AID 177); settings: S. cerevisiae rad18 mutant growth inhibition, active compounds read high
# Summary of the method: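 Inhibition values reflect reduced yeast growth compared with vehicle-treated controls, using a strain engineered with a DNA damage repair defect.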
# [16] = at 5.0 µM (retest, dose inferred, filed as 0.5)
# [17] = at 50.0 µM (retest, dose inferred, filed as 5.0)
structure (smiles),measurement,setting,value
CCN(CC)CCOc1cc(C)c2cc(Cc3ccccc3)ccc2n1,growth inhibition,[1]; at 1.2 µM,-1%
same,growth inhibition,[1]; at 3.7 µM,2%
same,growth inhibition,[1]; at 11.0 µM,2%
same,growth inhibition,[1]; at 33.0 µM,18%
same,growth inhibition,[1]; at 100.0 µM,82% (active)
same,growth inhibition,[2]; at 1.2 µM,0%
same,growth inhibition,[2]; at 3.7 µM,0%
same,growth inhibition,[2]; at 11.0 µM,3%
same,growth inhibition,[2]; at 33.0 µM,7%
same,growth inhibition,[2]; at 100.0 µM,31%
same,growth inhibition,[3]; at 1.2 µM,2%
same,growth inhibition,[3]; at 3.7 µM,5%
same,growth inhibition,[3]; at 11.0 µM,10%
same,growth inhibition,[3]; at 33.0 µM,35%
same,growth inhibition,[3]; at 100.0 µM,98% (active)
same,growth inhibition,[4]; at 1.2 µM,-40%
same,growth inhibition,[4]; at 3.7 µM,-2%
same,growth inhibition,[4]; [16],7%
same,growth inhibition,[4]; at 11.0 µM,-1%
same,growth inhibition,[4]; at 33.0 µM,13%
same,growth inhibition,[4]; [17],57%
same,growth inhibition,[4]; at 50.0 µM,88.2% (active)
same,growth inhibition,[4]; at 100.0 µM,92% (active)
same,growth inhibition,[5]; at 1.2 µM,-2%
same,growth inhibition,[5]; at 3.7 µM,-3%
same,growth inhibition,[5]; [16],-2%
same,growth inhibition,[5]; at 11.0 µM,1%
same,growth inhibition,[5]; at 33.0 µM,17%
same,growth inhibition,[5]; [17],8%
same,growth inhibition,[5]; at 50.0 µM,82.7% (active)
same,growth inhibition,[5]; at 100.0 µM,84% (active)
same,growth inhibition,[6]; at 1.2 µM,4%
same,growth inhibition,[6]; at 3.7 µM,16%
same,growth inhibition,[6]; at 11.0 µM,25%
same,growth inhibition,[6]; at 33.0 µM,36%
same,growth inhibition,[6]; at 100.0 µM,99% (active)
same,growth inhibition,[7]; [16],5%
same,growth inhibition,[7]; [17],47%
same,growth inhibition,[7]; at 50.0 µM,96% (active)
same,growth inhibition,[8]; at 1.2 µM,-4%
same,growth inhibition,[8]; at 3.7 µM,-9%
same,growth inhibition,[8]; at 11.0 µM,0%
same,growth inhibition,[8]; at 33.0 µM,15%
same,growth inhibition,[8]; at 100.0 µM,52%
same,growth inhibition,[9]; [16],2%
same,growth inhibition,[9]; [17],-5%
same,growth inhibition,[9]; at 50.0 µM,53.9%
same,growth inhibition,[10]; at 1.2 µM,2%
same,growth inhibition,[10]; at 3.7 µM,1%
same,growth inhibition,[10]; [16],2%
same,growth inhibition,[10]; at 11.0 µM,9%
same,growth inhibition,[10]; at 33.0 µM,38%
same,growth inhibition,[10]; [17],13%
same,growth inhibition,[10]; at 50.0 µM,88.2% (active)
same,growth inhibition,[10]; at 100.0 µM,81% (active)
same,growth inhibition,[11]; at 1.2 µM,-1%
same,growth inhibition,[11]; at 3.7 µM,-2%
same,growth inhibition,[11]; at 11.0 µM,2%
same,growth inhibition,[11]; at 33.0 µM,13%
same,growth inhibition,[11]; at 100.0 µM,94% (active)
same,growth inhibition,[12]; at 1.2 µM,0%
same,growth inhibition,[12]; at 3.7 µM,1%
same,growth inhibition,[12]; at 11.0 µM,11%
same,growth inhibition,[12]; at 33.0 µM,28%
same,growth inhibition,[12]; at 100.0 µM,94% (active)
same,growth inhibition,[13]; at 1.2 µM,0%
same,growth inhibition,[13]; at 3.7 µM,3%
same,growth inhibition,[13]; at 11.0 µM,12%
same,growth inhibition,[13]; at 33.0 µM,35%
same,growth inhibition,[13]; at 100.0 µM,96% (active)
same,growth inhibition,[14]; [16],5%
same,growth inhibition,[14]; [17],28%
same,growth inhibition,[14]; at 50.0 µM,96% (active)
same,growth inhibition,[15]; at 1.2 µM,3%
same,growth inhibition,[15]; at 3.7 µM,15%
same,growth inhibition,[15]; at 11.0 µM,28%
same,growth inhibition,[15]; at 33.0 µM,65%
same,growth inhibition,[15]; at 100.0 µM,99% (active)
